According to PubChem BioAssay AID485313 (National Center for Advancing Translational Sciences (NCATS), 2010):
Hit rate of the full screen: of about 320,000 compounds, about 7,600 (2.4%) were called active. Where a call stands in place of a potency, no number is given. Inconclusive results (about 3%) are left out. This is one part of a sample in which actives are shown more often than they occur. Calls follow the shape of the dose curve; as a rule, active = well fitted activation curve with a large enough effect; inconclusive = small, poorly fitted or top-dose-only effect; inactive = no such curve, though single readings can be large or run the other way.

test: qHTS Assay for NPC1 Promoter Activators; settings: Huh7 NPC1 promoter luciferase reporter, 24 h; series mostly up to 9.22 µM; also: nearly all actives have a fitted effect of over 60% in size
From the text: NIH Chemical Genomics Center [NCGC] NIH Molecular Libraries Probe Production centers Network [MLPCN] MLPCN Grant: MH089375-01A1 Assay Submitter (PI): Yiannis A. Ioannou NCGC Assay Overview: Niemann Pick Type C (NPC) is a rare neurodegenerative lipidosis that is characterized by lipid storage in the endosomal/lysosomal system. Treatment modalities for this devastating disease are currently non-existent due to the severe obstacles associated with accessing the central nervous system with proteins or genes. The majority of mutations causing NPC disease are missense mutations that are distributed throughout the length of the NPC1 protein, with the most prevalent being the I1061T allele. Although NPC1 mutant proteins may be functional, they are typically trapped in the ER due to misfolding. […] We have developed and optimized a cell based luciferase reporter assay in 1536 well format for the identification of up-regulators of the mutant NPC1 promoter.
The NPC1 promoter is cloned in front of the luciferase reporter gene, therefore NPC promoter activation results in luciferase expression. Frozen stock of the NPC1 promoter transfected Huh7 cells were obtained from the laboratory of Dr. Yiannis Ioannou (The Mount Sinai School of Medicine, New York, NY). Cells were propagated and maintained at NCGC in medium containing RPMI-1640 supplemented with 10% FBS, 2mM L-glutamine, and 50ug/ml penicillin/streptomycin. Cells were harvested in and plated for assays in OP-MEM I reduced-serum medium supplemented with 10% FBS. The Amplite luciferase reporter gene assay kit was purchased from ABD Bioquest and prepared/stored according to manufacturers recommendations. qHTS Assay Setup: 1.#Dispensed 5ul of Huh7 cells stably expressing NPC1-luciferase at a density of 1500 cells per well 1536-well plates. 2.#Incubate cells at 37C, 5% CO2, and 95% humidity for 2 hours. 3.#Transferred 23nl per well of compound in DMSO solution. 4.#Incubated at 37C, 5% CO2, and 95% humidity for 24 hours. 5.#Dispensed 3ul per well of Amplite reagent(ABD Bioquest) per well. 6.#Incubate at ambient for 10 minutes. 7.#Read using the luminescence protocol on the ViewLux plate reader (Perkin Elmer).
Potency is read from the fitted curve at half-maximal effect.

SMILES	Potency
CCOC(=O)c1ncn2c1[C@@H]1CCCN1C(=O)c1cc(OC)ccc1-2	inactive
CN(C)C(=O)Oc1ccc(OCc2cccc[n+]2C)cc1	inactive
CCOC(=O)c1c(-c2ccccc2)oc2ccc(OC(=O)N(C)C)cc12	inactive
CC(=O)NBr	inactive
CC(=O)c1c(O)c(C)c(O)c(Cc2c(O)c3c(c(C(=O)/C=C/c4ccccc4)c2O)OC(C)(C)C=C3)c1O	inactive
CNCC[C@H](Oc1ccc(C(F)(F)F)cc1)c1ccccc1	inactive
CC(=O)Oc1ccccc1C(=O)Nc1ncc([N+](=O)[O-])s1	501 nM (active)
CN(C)C(=O)Oc1ccc2c(c1)O/C(=C\c1ccccc1)C2=O	1580 nM (active)
CC[C@H]1CN2CCc3cc(OC)c(OC)cc3[C@@H]2C[C@@H]1C[C@H]1NCCc2cc(OC)c(OC)cc21	inactive
CN(C)c1ccc(NC(=O)CN2C3CCCC2CC(NC(=O)c2ccccc2)C3)cc1 (stereo not given)	inactive
